Screening results from PubChem.
Pf growth 96h = inhibits malaria parasite growth, 96 h. P. falciparum luciferase reporter growth, 96 h. Potency, µM (highest dose often 28.7 µM), without a hit: top-dose activity change, negative = inhibition, hits mostly inhibitors. hit rate 6.9% among 320,000. AID 504834; further: potency means the concentration at half of the fitted maximal effect; on the % scale 0 is the no-effect control and ±100 the full control effect
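Readout is luminescence from an integrated firefly luciferase in P. falciparum. Red cells, 2% hematocrit and 0.05% parasitemia final, were cultured with compound through two parasite generations (96 hours) at 37 C, 5% CO2.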
HCV inhibitor = blocks hepatitis C virus; Huh7.5.1 HCVcc-Cre infection, luciferase reporter, 44 h; Potency, µM (titrated, usually from 41.8 µM), without a hit: at the highest dose activity change, negative = inhibition, usual class: inhibitors; hit rate 3.4% among 340,000; AID 651820; further: potency means the concentration at half of the fitted maximal effect; on the % scale 0 is the no-effect control and ±100 the full control effect
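Seed cells (1,000/well) for 4 h; treat with compound and infect with HCVcc-Cre, moi about 0.5. Incubate 44 h, then detect luciferase activity.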
Pf growth 48h = P. falciparum growth inhibition at 48 hours (one generation) | P. falciparum luciferase growth in erythrocytes, 48 h | Potency, µM (doses to about 28.7 µM), for inactives: top-dose activity change, negative = inhibition, actives largely listed as inhibitors | hit rate 5.9% among 310,000 | AID 504832; further: potency means the concentration at half of the fitted maximal effect; on the % scale 0 is the no-effect control and ±100 the full control effect
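Erythrocytes infected with P. falciparum carrying an integrated firefly luciferase reporter (2% hematocrit, 0.1% parasitemia final) were exposed to compounds in RPMI 1640 with 0.5% Albumax at 37 C, 5% CO2. Growth inhibition was scored as reduced luminescence.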
SARS PLpro yeast = SARS-CoV PLP inhibition in yeast | AID 485353 | Potency, µM (highest dose often 32.9 µM), without a hit: at the highest dose activity, positive = growth rescue, hits mostly activators | hit rate 0.19% among 330,000 | S. cerevisiae expressing SARS-CoV PLpro, growth rescue; calls by dose curve; further: potency means the concentration at half of the fitted maximal effect; 0% is about no effect; nearly all actives have a fitted effect of over 55% in size
HCMV antiviral = human cytomegalovirus inhibition; HFF cells, HCMV-luciferase reporter, 72 h; active compounds read low; activity change, negative = inhibition, % at 57.5 µM; hit rate 4.5% among 410,000; AID 1259415; in the data active means activity change below about -60%; inconclusive means no clear call, values can overlap the other calls; inactive means above about -39%; further: on the % scale 0 is the no-effect control and ±100 the full control effect
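HFF cells seeded 16 h at 37C, treated with compounds, infected with luciferase-reporter HCMV at MOI 1 PFU/cell; luciferase read at 72 h post infection, normalized to buffer-only and Salinomycin controls.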
Sm TGR block = blocks Schistosoma mansoni thioredoxin glutathione reductase; AID 485364; Q962Y6; Potency, µM (doses to about 114 µM), inactives show top-dose activity change, negative = inhibition, hits mostly inhibitors; hit rate 3% among 360,000; purified TGR, DTNB reduction, TNB absorbance 405 nm; further: potency means the concentration at half of the fitted maximal effect; on the % scale 0 is the no-effect control and ±100 the full control effect; nearly all actives have a fitted effect of over 60% in size
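Kinetic colorimetric format: TGR-catalysed, NADPH-driven DTNB reduction monitored via TNB absorbance. Enzyme dispensed at 20 nM; compound exposure 15 min at room temperature before reaction start.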
Numbers without * were called inactive; ? = inconclusive; / = not tested or not shown; [ ] = remark or other dose. Shown are actives, neighbours in structure and some others; about 15% of the full set was active somewhere. Unless noted, the call rests on the fitted dose curve; in most records, active means well fitted curve in the direction sought with a large enough effect; inconclusive means small, poorly fitted or top-dose-only effect, or another doubt; inactive means no such curve, though single readings can be large; an effect the other way counts as inactive or inconclusive.

SMILES	Pf growth 96h	HCV inhibitor	Pf growth 48h	SARS PLpro yeast	HCMV antiviral	Sm TGR block
O=C(NCc1cc(Cl)cc(Cl)c1)c1csc(COCCO)n1	/	/	/	/	-1	/
CC1=C(C(=O)N2CCOCC2)C(c2ccsc2)C2=C(CCCC2=O)N1 (configuration not stated)	?	10%	2%	2%	-2	45µM*
CCCCN(CCCNC(=O)CN1N=C(c2ccc(C)cc2)CCC1=O)c1ccccc1	/	/	/	/	3	2%
Cc1ccc(OC(=O)c2cccnc2)cc1	12µM*	19%	-2%	1%	-9	0%
Cc1nn(C)c2ncc(C(=O)c3cc(F)ccc3O)cc12	10µM*	-16%	/	-2%	-7	5%
CC1CCN(C(=O)c2scc3c2OCCO3)CC1	?	1%	0%	-2%	-63*	-27%
Cc1c(C(=O)N/N=C/c2cccc(O)c2)nnn1-c1nonc1N	13µM*	-20%	?	-4%	?	-21%
CN(C)CC(=O)Nc1ccc2c(c1)[C@H]1C[C@H](CC(=O)NCc3ccc4c(c3)OCO4)O[C@H](CO)[C@H]1O2	/	/	/	/	14	/
COC(C[C@@H](O)CC(=O)COCc1ccccc1)OC	72%	2.8µM*	39%	1%	4	-4%
CCOc1ccc(NC(=O)N2CCN(Cc3ccc4c(c3)OCO4)CC2)cc1	18%	-6%	-26%	-1%	-22	0%
CCN(CC)S(=O)(=O)c1cccc(C(=O)Nc2sc3c(c2C#N)CCC(C)C3)c1 (configuration not stated)	/	/	/	/	?	0%
NC(=O)c1ccccc1NC(=O)c1ccccc1Cl	?	15%	3%	0%	-34	-2%
O=C(CSc1nnc(Cc2cccs2)n1-c1ccc(Cl)cc1)NCc1ccc2c(c1)OCO2	7.4µM*	-10%	0.93µM*	2%	30	3%
Cc1cc(C)n2nc(SCc3nc4ccccc4[nH]3)nc2n1	7.4µM*	0%	45%	19%	0	-10%
O=C(O)[C@H]1CCCC[C@H]1C(=O)Nc1ccc(S(=O)(=O)N2CCOCC2)cc1	?	23%	3%	-1%	-15	7%
Cc1nc2ccccn2c1C(=O)N/N=C/c1ccc2c(c1)OCO2	25%	-2%	78%	10%	7	0%
Cc1ccc(N(C)C(=O)N2CCN(S(=O)(=O)c3ccc(C)c(C)c3)CC2)cc1	?	8%	/	5%	-16	-9%
COc1cccc(-c2nc(NC3CCCC3)c3ccccc3n2)c1O	9.3µM*	2.8µM*	/	-10%	/	0%
COc1ccc(N(Cc2cc(=O)[nH]c3ccccc23)C(=O)c2ccco2)cc1	?	6%	?	9%	30	32µM*
CCSc1nc2ccccc2n1C(=O)/C=C\c1ccc(OC)c(OC)c1	?	14µM*	?	2%	-98*	-12%
CCOc1ccc(C(=O)N[C@H](C(=O)Nc2ccc(S(=O)(=O)Nc3nccs3)cc2)C(C)C)cc1	/	-2%	/	2%	14	/
CC(=O)c1ccc(NC(=S)NC(C)CCc2ccccc2)cc1 (configuration not stated)	9.3µM*	8%	?	-3%	?	2%
O=C(Cn1c(=O)oc2cc(S(=O)(=O)N3CCCCC3)ccc21)Nc1cccc(Cl)c1	/	/	/	/	-38	1%
O=C(NCCCCNC(=O)c1ccc(Br)cc1)c1ccc(Br)cc1	56%	11%	1%	-2%	-26	2%
CCCCN(C(=O)c1c(CC)noc1C)c1c(N)n(CCC)c(=O)[nH]c1=O	22%	34%	?	2%	1	-1%
SMILES	Pf growth 96h	HCV inhibitor	Pf growth 48h	SARS PLpro yeast	HCMV antiviral	Sm TGR block
CCC(C)NC(=O)c1ccc(N2CC3CC(C2)c2cccc(=O)n2C3)c(NC(=O)c2ccc(Br)o2)c1 (configuration not stated)	9.3µM*	-11%	?	-4%	-5	-17%
S=C(Nc1ccc(Cl)cc1)c1nc2ccccc2s1	-16%	-25%	69%	-5%	31	11%
Cc1ccnc(OC(C(=O)O)C(OCc2ccccc2)(c2ccc(F)cc2)c2ccc(F)cc2)n1 (configuration not stated)	5%	4%	2%	3%	-22	6%
CC1CCN(C2=C(NS(=O)(=O)c3ccc(Cl)cc3)C(=O)c3ccccc3C2=O)CC1	1.5µM*	2%	7.4µM*	-28%	-13	-12%
N#C/C(=C\c1ccc(OC(=O)c2ccc(Cl)s2)cc1)c1nc2ccccc2[nH]1	?	-23%	1%	-3%	-36	4%
COc1ccc(CCN(C)Cc2c(O)ccc3ccccc23)cc1OC	17%	7%	-14%	0%	52	1.4µM*
C#CCOCCOCCOCCNc1nc(N2CCN(C(=O)[C@H]([C@@H](C)CC)n3cc([C@@H](N)Cc4ccc(O)cc4)nn3)CC2)nc(N2CCN(C(=O)[C@H]([C@@H](C)CC)n3cc([C@@H](N)Cc4ccc(O)cc4)nn3)CC2)n1	1.9µM*	8%	1.9µM*	-1%	-20	-1%
COc1ccccc1N=Nc1nc(-c2ccccc2)c(-c2ccccc2)[nH]1	2.3µM*	11µM*	13%	1%	4	-7%
COc1ccc(C(=O)C2CCN(C(=O)c3ccc(F)cc3)CC2)cc1	?	25µM*	-8%	-6%	?	4%
COc1ccc(S(=O)(=O)NCCc2csc3nc(-c4ccc(Cl)cc4)nn23)cc1C	/	/	/	/	17	-1%
COc1ccc(C2(O)CC3CCC(C2)N3c2cc(C)nc(-c3ccccc3)n2)cc1 (configuration not stated)	/	?	12µM*	-16%	-30	1%
O=C(NCc1ccccc1)c1ccc(CS(=O)(=O)c2c(Cl)cccc2Cl)o1	/	/	/	/	-2	-4%
CS(=O)(=O)N1CCN(c2ccnc3cc(Cl)ccc23)CC1	?	4%	3%[5.75 µM]	1%	-3	-6%
O=C(Nc1c(C(=O)c2ccccc2)oc2ccccc12)c1cc(=O)c2ccccc2o1	/	/	/	/	9	2%
COc1ccc(Br)cc1CNC(=O)C1CCN(S(=O)(=O)N2CCC(C)CC2)CC1	12µM*	-8%	?	-5%	2	-12%
CCN1C(=NCC(C)C)N[C@@H](c2ccccc2)[C@H](C(=O)OC)[C@H]1C	?	/	35%	-2%	/	-15%
